“And” between values parts separate entries of the source, which are not always exact repeats. Equal values may be shown once. About 2,000 (36%) of roughly 5,500 compounds were called active. Roughly 18% stayed inconclusive and do not appear here. Cut-off read from the data, not from the text of the source: active = normalized growth mostly below about 0.91 (no sharp cut-off); inconclusive = no clear call, values can overlap the other calls; inactive = mostly above about 0.92. The list shows a part of the results.
Assay: chemical genetic growth profiling, strain panel (AID 1159580);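 note: tested at 20 µM; growth read once vehicle control cultures reached saturation at 30 °C; 1 = growth at the plate median or of vehicle wells; lower values mean less growth of the strain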
Conditions: S. cerevisiae deletion strains, growth OD

Measured: normalized growth

COC(=O)C[C@H]1C(C)(C)C2(O)OC34CC2C(=O)[C@]1(C)C3CC[C@]1(C)C4=CC(=O)O[C@H]1c1ccoc1 (some centres not stated)
inactive: locus YAL013W, strain DEP1, active compounds read low 1.01 | locus YAL021C, strain ccr4, active compounds read low 0.99 | locus YAL026C, strain drs2, active compounds read low 0.998 | locus YAL030W, strain snc1, active compounds read low 0.99 | locus YBL061C, strain skt5, active compounds read low 0.999 | locus YBR009C, strain hhf1, active compounds read low 1.01 | locus YBR021W, strain FUR4, active compounds read low 0.976 | locus YBR023C, strain chs3, active compounds read low 0.99 | locus YBR171W, strain sec66, active compounds read low 0.973 | locus YBR229C, strain ROT2, active compounds read low 1.01 | locus YBR231C, strain swc5, active compounds read low 0.986 | locus YBR279W, strain paf1, active compounds read low 0.998 | locus YCL011C, strain gbp2, active compounds read low 0.978 | locus YCL016C, strain dcc1, active compounds read low 1 | locus YCL029C, strain bik1, active compounds read low 1.01 | locus YCL061C, strain MRC1, active compounds read low 1.02 | locus YCL069W, strain vba3, active compounds read low 0.977 | locus YCR088W, strain abp1, active compounds read low 0.978 | locus YDL005C, strain med2, active compounds read low 0.991 | locus YDL035C, strain GPR1, active compounds read low 1 | locus YDL040C, strain nat1, active compounds read low 0.973 | locus YDL074C, strain BRE1, active compounds read low 1.01 | locus YDL101C, strain DUN1, active compounds read low 1 | locus YDL134C, strain PPH21, active compounds read low 1.01 | locus YDL185W, strain tfp1, active compounds read low 1.01 | locus YDL192W, strain arf1, active compounds read low 1.01 | locus YDR001C, strain nth1, active compounds read low 0.991 | locus YDR069C, strain doa4, active compounds read low 0.988 | locus YDR101C, strain arx1, active compounds read low 1.01 | locus YDR137W, strain rgp1, active compounds read low 1.03 | locus YDR150W, strain NUM1, active compounds read low 0.993 | locus YDR159W, strain sac3, active compounds read low 0.973 | locus YDR162C, strain NBP2, active compounds read low 1.02 | locus YDR195W, strain ref2 0.963 | locus YDR297W, strain sur2, active compounds read low 0.994 | locus YDR318W, strain mcm21, active compounds read low 1 | locus YDR334W, strain swr1, active compounds read low 0.975 | locus YDR335W, strain msn5, active compounds read low 0.983 | locus YDR388W, active compounds read low 1 | locus YDR392W, strain spt3, active compounds read low 0.952 | locus YDR502C, strain sam2, active compounds read low 0.994 | locus YEL003W, strain gim4, active compounds read low 0.992 | locus YEL037C, strain rad23, active compounds read low 0.98 | locus YEL061C, strain CIN8 (second series), active compounds read low 0.972 | locus YER015W, strain faa2, active compounds read low 0.996 | locus YER016W, strain bim1, active compounds read low 0.984 | locus YER110C, active compounds read low 1.02 | locus YER111C, strain swi4, active compounds read low 0.985 | locus YER155C, strain BEM2 (second series), active compounds read low 0.993 | locus YER155C, strain BEM2, active compounds read low 0.992 | locus YER167W, strain BCK2, active compounds read low 0.996 | locus YFR010W, strain ubp6, active compounds read low 0.974 | locus YGL078C, strain dbp3, active compounds read low 1.02 | locus YGL086W, strain mad1, active compounds read low 0.99 | locus YGL167C, strain pmr1, active compounds read low 1 | locus YGL173C, strain kem1, active compounds read low 0.988 | locus YGL227W, strain vid30, active compounds read low 0.983 | locus YGL240W, strain doc1, active compounds read low 0.971 | locus YGL248W, strain PDE1, active compounds read low 1.01 | locus YGL253W, strain hxk2, active compounds read low 0.968 | locus YGR135W, strain pre9, active compounds read low 1.01 | locus YGR252W, strain gcn5, active compounds read low 1.05 | locus YHR013C, strain ard1, active compounds read low 0.988 | locus YHR027C, strain rpn1, active compounds read low 0.99 | locus YHR030C, strain SLT2, active compounds read low 1 and 0.968 | locus YHR079C, strain IRE1 (second series), active compounds read low 1.01 | locus YHR079C, strain IRE1, active compounds read low 0.972 | locus YHR094C, strain hxt1, active compounds read low 1.02 | locus YHR129C, strain ARP1, active compounds read low 1 | locus YHR142W, strain chs7, active compounds read low 0.975 | locus YHR200W, strain rpn10, active compounds read low 1 | locus YIL066C, strain RNR3, active compounds read low 1.01 | locus YIL073C, strain SPO22, active compounds read low 1.01 | locus YIL125W, strain kgd1, active compounds read low 1.01 | locus YIR030C, strain dcg1, active compounds read low 1.01 | locus YJL092W, strain hpr5, active compounds read low 0.98 | locus YJL095W, strain BCK1 (second series), active compounds read low 0.988 | locus YJL095W, strain BCK1, active compounds read low 0.982 and 0.98 | locus YJL115W, strain asf1, active compounds read low 0.984 | locus YJL129C, strain trk1, active compounds read low 1 | locus YJL134W, strain LCB3, active compounds read low 1 | locus YJL154C, strain vps35, active compounds read low 0.989 | locus YJL164C, strain tpk1, active compounds read low 1 | locus YJL166W, strain qcr8, active compounds read low 0.986 | locus YJL168C, strain set2, active compounds read low 0.996 | locus YJL187C, strain SWE1 (second series), active compounds read low 1.01 | locus YJL187C, strain SWE1, active compounds read low 1.01
